Laboratory results reported in publication PMC4336329 (PLoS ONE, 2015).
In all, about 310,000 compounds went through this assay and about 2,200 (0.71%) showed an effect of 50% or more. The effect is printed as a negative number. This is one part of a sample in which strong results are shown more often than they occur.

target: human ether-à-go-go-related gene (hERG) potassium channel (human, UniProt Q12809); assay: primary screen, population patch clamp on CHO cells stably expressing hERG; higher = less effect of the substance
Sequence (Q12809 whole entry, looked up): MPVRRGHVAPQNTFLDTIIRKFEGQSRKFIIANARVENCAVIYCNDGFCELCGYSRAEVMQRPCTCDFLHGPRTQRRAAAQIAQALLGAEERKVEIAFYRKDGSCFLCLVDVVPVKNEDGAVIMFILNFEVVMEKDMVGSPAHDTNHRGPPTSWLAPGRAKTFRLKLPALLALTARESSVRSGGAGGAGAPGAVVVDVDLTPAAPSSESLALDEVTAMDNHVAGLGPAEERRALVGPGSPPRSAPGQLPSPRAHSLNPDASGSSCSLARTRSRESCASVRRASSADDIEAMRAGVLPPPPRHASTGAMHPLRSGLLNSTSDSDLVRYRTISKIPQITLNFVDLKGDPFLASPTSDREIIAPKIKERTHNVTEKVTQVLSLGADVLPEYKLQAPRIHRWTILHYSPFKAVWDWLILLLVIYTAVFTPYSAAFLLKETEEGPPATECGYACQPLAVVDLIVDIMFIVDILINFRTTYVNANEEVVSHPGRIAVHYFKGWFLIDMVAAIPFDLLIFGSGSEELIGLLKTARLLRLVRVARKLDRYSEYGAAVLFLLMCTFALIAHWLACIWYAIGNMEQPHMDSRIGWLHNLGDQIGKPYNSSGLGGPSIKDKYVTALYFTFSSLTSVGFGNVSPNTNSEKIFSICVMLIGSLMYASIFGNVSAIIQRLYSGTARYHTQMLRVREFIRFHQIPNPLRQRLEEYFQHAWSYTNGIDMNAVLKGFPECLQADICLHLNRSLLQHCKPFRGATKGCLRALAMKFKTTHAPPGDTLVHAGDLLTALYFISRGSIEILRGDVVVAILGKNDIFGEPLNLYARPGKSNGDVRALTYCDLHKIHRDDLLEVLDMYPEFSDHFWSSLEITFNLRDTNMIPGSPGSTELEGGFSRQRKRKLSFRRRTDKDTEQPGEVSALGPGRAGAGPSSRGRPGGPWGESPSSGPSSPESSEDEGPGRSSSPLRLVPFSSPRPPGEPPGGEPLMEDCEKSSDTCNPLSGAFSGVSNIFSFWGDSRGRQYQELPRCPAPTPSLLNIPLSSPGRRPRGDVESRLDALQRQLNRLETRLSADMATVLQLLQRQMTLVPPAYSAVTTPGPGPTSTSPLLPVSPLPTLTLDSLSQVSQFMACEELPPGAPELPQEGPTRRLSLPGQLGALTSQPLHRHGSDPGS

| SMILES | hERG current change (%, negative = inhibition) at 1uM [%] |
| --- | --- |
| CC(=O)c1ccc(NC(=S)N2CCN(c3cccc(Cl)c3)CC2)cc1 | 12.6 |
| O=Cc1c(NCc2ccccc2)c2ccccc2[nH]c1=O | 12.6 |
| CCNC(=O)CN(C1CCCCC1)S(C)(=O)=O | 1.29 |
| Cc1ccc(Cl)cc1NC(=O)N[C@@H](C)C(=O)O | 9.9 |
| Cc1cc2c(cc1C)C(c1ccsc1)CC(=O)N2 (stereo not shown) | 9.06 |
| CCOc1ccccc1N1CC(O)=C(c2nc3ccccc3s2)C1=N | 5.48 |
| O=C(COc1ccc(Cl)cc1)Nc1ccc(Cl)cn1 | -2 |
| COc1ccc(C)cc1NC(=O)COC(=O)C1CCN(C(=O)c2ccc(Cl)cc2)CC1 | -57.7 |
| CCN1CCN(CC2COc3ccccc3O2)CC1.Cl (stereo not shown) | 7.79 |
| Cc1ccc2c(CC(=O)N(C)c3c(N)n(Cc4ccccc4)c(=O)[nH]c3=O)coc2c1 | 8.06 |
| CCCCN(C(=O)COC(=O)c1ccc(C=O)cc1)c1c(N)n(CCC)c(=O)[nH]c1=O | 11 |
| O=C(O)CCSc1nc2ccccc2n1Cc1ccccc1 | 13.1 |
| C[n+]1c2n(c3ccccc31)N=C(c1ccc(-c3ccccc3)cc1)CS2.[Br-] | -39 |
| CC(Nc1nc(N2CCN(S(C)(=O)=O)CC2)nc2ccccc12)c1ccccc1 (stereo not shown) | -14 |
| COc1cccc(C(=O)NCCCNC(=O)c2cccc(OC)c2)c1 | 12.4 |
| Cc1ccc(N(CC(=O)NC(C)(C)C)C(=O)CNC(=O)c2cccs2)cc1 | 7.4 |
| CCCn1c(SCC(=O)Nc2cccc(C(=O)OC)c2)nnc1-c1cccnc1 | -22.5 |
| CCN1CCN(c2ccc(S(=O)(=O)N3CCCCC3)cc2NC(=O)c2ccc(F)cc2)CC1 | -16.7 |
| Cc1c(F)cccc1NC(=O)CSCC(=O)Nc1ccccc1 | 5.59 |
| NC(=O)C1(c2ccccc2)CCC(=O)N1c1ccccc1 (stereo not shown) | 14.8 |
| O=C1C2CCCCN2C(=O)N1CCN1CCN(c2ccc([N+](=O)[O-])cc2)CC1 (stereo not shown) | -69.7 |
| O=C(NC1CCN(Cc2ccccc2)CC1)C1CCN(S(=O)(=O)c2ccccc2)CC1 | 1.18 |

| SMILES | hERG current change (%, negative = inhibition) at 1uM [%] |
| --- | --- |
| COc1ccc(NC(=O)c2cc3c(=O)n4ccccc4nc3n2C)cc1OC | 11.4 |
| Cc1sc2ncnc(N3CCC(C(=O)N(C)CC(=O)Nc4ccccc4Cl)CC3)c2c1C | -30 |
| COc1ccccc1N1CCN(C(=O)Nc2ccc([N+](=O)[O-])cc2)CC1 | -10.6 |
| O=S1(=O)[C@H]2C[C@@H]3C=C[C@]2(CN1Cc1ccc(C(F)(F)F)cc1)O3 | 4.34 |
| CCOC(=O)N1CCN(C(=O)c2cc(-c3ccc(F)cc3)[nH]c2C)CC1 | -54.1 |
| Cc1cc(Br)ccc1NC(=O)CN1C(=O)C2CC=CCC2C1=O (stereo not shown) | 2.16 |
| O=[N+]([O-])/C(C(Cl)=C(Cl)Cl)=C(\Sc1ccccc1)N1CCCCC1 | -3.16 |
| CCOC(=O)c1ccc(Oc2nc(NC(C)(C)C)nc(N(C)C)n2)cc1 | 6.02 |
| CCc1ccc2[nH]c(=O)c(CN(CCN(C)C)C(=O)Nc3ccccc3OC)cc2c1 | -41.4 |
| Nc1nc(Cn2nnc(-c3ccccc3Cl)n2)nc(N2CCOCC2)n1 | -25.9 |
| COCCn1c(SCC(=O)NC2(C#N)CCCCC2)nc2ccccc2c1=O | -12.8 |
| CCOC(=O)/C=C/C(=O)Nc1ccc(S(=O)(=O)Nc2cc(C)on2)cc1 | 10.3 |
| Nc1ccc(C(=O)NCc2ccccc2)cc1 | 8.94 |
| O=C(CC1OC(=O)c2ccccc21)Nc1cc(Cl)ccc1N1CCCC1 (stereo not shown) | 8.82 |
| COc1cccc(OCC(=O)NNC(=O)c2cccs2)c1 | 9.89 |
| O=C(O)c1ccccc1C(=O)O | 4.51 |
| CSc1ccc(CNc2ncc(-c3cccc([N+](=O)[O-])c3)n2C)cc1.O=C(O)C(=O)O | -26.5 |
| CCN(CCNC(=O)CCCn1nc(C)n2c(cc3sccc32)c1=O)c1ccccc1 | -1.14 |
| O=C(COC(=O)c1ccc2ccccc2n1)c1ccc(F)cc1 | -5.55 |
| CCN1CCN(c2c(C(=O)c3ccc(OC)cc3)cnc3ccccc23)CC1 | -67.9 |
| CCOc1ccccc1C(=O)NC1CCN(CC(=O)Nc2cc(OC)ccc2OC)CC1 | -25.6 |
| O=C(c1ccc(OC2CCN(Cc3ccc(C(F)(F)F)cc3)CC2)cc1)N1CCCCC1 | 6.84 |

| SMILES | hERG current change (%, negative = inhibition) at 1uM [%] |
| --- | --- |
| COc1ccc(NC(=O)CN2C(=O)C(C)SC(C)C2=O)cc1 (stereo not shown) | 6.14 |
| Cc1ccccc1-c1ccc(/C=C2/SC(N3CCOCC3)=NC2=O)o1 | -3.7 |
| COc1cccc(C(=O)NCCCN2CCN(CCCNC(=O)c3cccc(OC)c3)CC2)c1 | -65.2 |
| CCOC(=O)c1ccc(NC(=O)COc2coc(CN3CCc4ccccc43)cc2=O)cc1 | 8.2 |
| OC1CCCN(CC(O)COC(c2ccccc2)c2ccccc2)C1 (stereo not shown) | 1.02 |
| CN(CCOc1ccccc1)C(=O)C1CCC(=O)N(CCc2ccc(Cl)cc2)C1 (stereo not shown) | -51.2 |
| CCCn1c2ccccc2c2cnn(CC(=O)NCCN(C)C)c(=O)c21 | -12.5 |
| CCCCCn1c(N2CCC(Cc3ccccc3)CC2)nc2c1c(=O)[nH]c(=O)n2C | 11.2 |
| CCCCN(CCCC)CCNC(=O)CN1C(=O)CSc2ccc(S(=O)(=O)N3CCCCC3)cc21 | -51.7 |
| COc1cccc(NC(=S)N(CCCN2CCOCC2)C(C)c2cc3ccccc3o2)c1 (stereo not shown) | 10.6 |
| O=C(CSc1ccc2nnc(-c3ccccn3)n2n1)NCc1ccc2c(c1)OCO2 | -65.8 |
| CCN(CC)Cc1ccccc1Sc1ccccc1.O=C(O)/C=C\C(=O)O | -6.63 |
| COc1ccc(OC(=O)NCCc2ccccc2)cc1 | 12.2 |
| CCOc1ccc(C(C)NC(=O)Cc2ccccc2)cc1OCC (stereo not shown) | 10.8 |
| COc1ccc(S(=O)(=O)N(CC(=O)NCc2cccnc2)Cc2ccccc2)cc1 | -51.2 |
| CN(C)C(=O)CCC(=O)N(C)CC1CCCN(CCc2ccc(F)cc2)C1 (stereo not shown) | -0.257 |
| COc1ccc(-c2csc(N(CCCN(C)C)C(=O)c3cccs3)n2)cc1.Cl | -51.6 |
| CCN(CC)CC(=O)Nc1cc(N(C)C)nc2ccccc12.O=C(O)C(=O)O | 6.57 |
| Cc1oc(-c2ccccc2Cl)nc1CN1C(=O)CN=C(c2ccccc2)c2ccccc21 | 9.3 |
| CC(C)CCn1c(CN2CCN(Cc3ccccc3)CC2)nc2c1c(=O)[nH]c(=O)n2C | -2.51 |
| O=C(CCN1CCCCC1)NCC(=O)Nc1ccc(Br)cc1C(=O)c1ccccc1 | -78.1 |
| COc1ccccc1C(=O)Nc1ccon1 | -0.0061 |

| SMILES | hERG current change (%, negative = inhibition) at 1uM [%] |
| --- | --- |
| COc1ccc(C(=O)Nc2c(C)ccc3nsnc23)cc1[N+](=O)[O-] | 3.23 |
| CCC(=O)Nc1nnc(S(=O)(=O)N(CC)c2ccc(OC)cc2)s1 | 23.9 |
| O=C(Nc1ccnn1C1CCN(Cc2ccc(CO)o2)CC1)c1ccccc1 | -0.976 |
| CCCCN(CC)CCNC(=O)c1cn(-c2ccc(Cl)cc2)c(=O)c2ccccc12 | -81.6 |
| COc1ccc(C(=O)N/C(=C\c2cccs2)C(=O)N2CCN(C)CC2)cc1OC | -33.9 |
| CCCN1C(=O)C2(C(C(=O)c3ccc(C)o3)=C(O)C(=O)N2CCCOC)c2ccccc21 (stereo not shown) | 7.99 |
| CCOC(=O)c1c(NC(=O)CN2CCCCC2)sc2c1CCN(C(=O)OCC)C2 | 2.11 |
| Cc1ccc(CNS(=O)(=O)c2ccc3c(c2)N(C)CCO3)cc1 | 17.8 |
| CCN1CCCC1CNC(=O)c1cc2ccc(OC)cc2[nH]1 (stereo not shown) | 5.34 |
| Cc1ccc(-c2cc(C(=O)N3CCN(C4CCS(=O)(=O)C4)CC3)c3ccccc3n2)cc1 (stereo not shown) | -3.04 |
| CC(C)Cc1ccc(C(C)C(N)=Nc2ccc(O)cc2)cc1.Cl (stereo not shown) | -71.8 |
| CCCOc1ccc(N2CC(C(=O)NC3=NCCS3)CC2=O)cc1 (stereo not shown) | -26 |
| O=C(CN1CCN(Cc2ccc3c(c2)OCO3)CC1)Nc1ccc(F)cc1 | -82.6 |
| CCOC(=O)C1CCN(C(C)C(=O)c2c[nH]c3ccccc23)CC1 (stereo not shown) | -1.89 |
| O=C1c2ccccc2C(=O)c2c1cccc2N1CCN(Cc2ccccc2)CC1 | -6.21 |
| CC12CC3(C)CC(C)(C1)CC(C(=O)NCC(=O)O)(C2)C3 | 19.5 |
| CC(CCc1ccc(O)cc1)NCc1ccc(Br)cc1 (stereo not shown) | -66.8 |
| Cc1ccc2nc(N(CCN(C)C)C(=O)C3=COCCO3)sc2c1.Cl | -5.32 |
| COc1ccccc1CN1CCC(CNS(=O)(=O)c2cc(-c3cc(C)no3)ccc2OC)CC1 | -33.2 |
| CN(Cc1c(F)cccc1Cl)C(=O)CNC(=O)c1ccc2c(c1)OCO2 | 13.8 |
| O=C(OCC(=O)N1CCCC1)c1ccc(S(=O)(=O)Nc2ccccc2)cc1 | -0.807 |
| N#Cc1ccccc1NC(=O)C1SC(=Nc2ccccc2)C(C(=O)Nc2ccc(Cl)cc2)=C1N (stereo not shown) | 6.56 |
